Drawing on PubChem BioAssay AID1986 (Sanford-Burnham Center for Chemical Genomics, 2009), this text covers inhibition for 18 molecules.

A short description of this experiment: cell-free HIV fusion peptide-binding blockers – biochemical, uHTS, fluorescence dequenching, primary screen (AID 1986). Conditions: 30 min, stronger effect = higher value.
Setting [1] is: measured here: repeat confirmation average inhibition, at 18.6 µM.

Each structure is given as a SMILES string. Screen size: about 290,000 compounds; about 890 (0.31%) were called active. No stated cut-off is given here; in the data, active means inhibition mostly above about 52% (no sharp cut-off); inactive means mostly below about 76%. This excerpt belongs to a sample that is enriched for actives.

Turning to `CNC(C(=O)c1ccccc1)C(OC)c1cccc([N+](=O)[O-])c1` (stereo unspecified), the inhibition (at 20 µM) is 1.8% (inactive). Regarding `NCCc1c[nH]c2ccc(OCc3ccccc3)cc12`, under “at 20 µM”, the inhibition is -1.2% (inactive). With `CCC(C)c1ccc(N2C(=O)NC(=O)/C(=C/c3cccn3CCOc3ccc(C)cc3)C2=O)cc1` (stereo unspecified), the inhibition was 65.8% (active) (at 20 µM) and 70.7% under setting [1]. In the case of `COc1ccccc1/C=N/N=C(/N)N[N+](=O)[O-]`, where the note is “at 20 µM”, the inhibition is 2.7% (inactive). On the same count and under the same terms, to `O=C1NC(=O)N(c2ccccc2)C(=O)/C1=C/c1ccc([N+](=O)[O-])s1` belongs 64.8% (active); to `Cc1cccc(N2C(=O)NC(=O)/C(=C\C=C\c3ccco3)C2=O)c1`, 98.4% (active). For the molecule `CCc1ccc(N2C(=O)NC(=O)/C(=C\c3cccn3CCOc3ccc(C(C)C)cc3)C2=O)cc1`, the inhibition by setting is: (at 20 µM) 59.3% (inactive); under setting [1], 1.8%. For `Cc1cc(=O)oc2cc3c(cc12)CCCN3`, the inhibition (at 20 µM) was 0.7% (inactive). Still for that read-out and setting: the figure for `COc1ccc(CN2CCN(c3ccccc3)CC2)c(C)c1C` is -1.3% (inactive); for `Cc1cccc(N=Nc2ccc(N(C)C)cc2)c1` it is -1.7% (inactive); for `CN1C(=O)NC(=O)/C(=C/c2ccc([N+](=O)[O-])o2)C1=O` it is 27.7% (inactive).

Take `O=c1[nH]c(O)c(N=Nc2ccc(SC(F)F)cc2)c(=O)[nH]1`: under “at 20 µM”, the inhibition is 3.1% (inactive).

On to `CCC(C)n1c(O)c(C=NCC2CCCO2)c(=O)[nH]c1=S` (stereo unspecified), for which, for the setting “at 20 µM”, the inhibition was -0.8% (inactive). On the same count and under the same terms, the figure for `C=CCN1C(=O)/C(=C/c2cccs2)C(=O)NC1=S` is 15.5% (inactive).

Consider `Cc1cc2c(C(F)(F)F)cc(=O)oc2c2c1NCCC2`, for which the inhibition was 51.9% (active) (at 20 µM) and 56.2% under setting [1].

As to `CCN1/C(=C\C=C\C2=[N+](CC)c3ccccc3C2(C)C)C(C)(C)c2ccccc21`, the inhibition (at 20 µM) is 0.5% (inactive). In the case of `O=[N+]([O-])c1ccc2c(c1)C(c1ccccc1)=NCCN2`, the inhibition (at 20 µM) is 0.2% (inactive). Still for that read-out and setting: the figure for `O=C(C1CCCN(S(=O)(=O)c2cccc3nsnc23)C1)N1CCC2(CC1)OCCO2` (stereo unspecified) is -1.1% (inactive).
